SARS PLpro yeast = SARS-CoV PLP inhibition in yeast; 330,000 tested, 0.19% active; AID 485353; S. cerevisiae expressing SARS-CoV PLpro, growth rescue; Potency, µM (top dose mostly 32.9 µM), actives largely listed as activators; calls by dose curve; note: nearly all actives have a fitted effect of over 55% in size
Pf growth 48h = inhibits P. falciparum growth in the first generation, 48 h; AID 504832; 310,000 tested, 5.9% active; Potency, µM (series often up to 28.7 µM), hits mostly inhibitors; P. falciparum luciferase growth in erythrocytes, 48 h
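Parasite viability was followed by luminescence of a genomically integrated firefly luciferase. Cultures held 0.1% parasitemia at 2% hematocrit (final), incubated under 5% CO2 at 37 C.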
Pf growth 96h = P. falciparum growth inhibition at 96 hour, primary screen for plastid delayed-death inhibitors. P. falciparum luciferase reporter growth, 96 h. Potency, µM (top dose mostly 28.7 µM), most hits filed as inhibitors. 320,000 tested, 6.9% active
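96 h incubation, 37 C, 5% CO2, of luciferase-reporter P. falciparum-infected RBCs (2% hematocrit, 0.05% parasitemia final) with test compounds; endpoint luminescence.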
AMA1-RON2 inh = inhibitors of Plasmodium falciparum AMA1-RON2 interaction; AlphaScreen AMA1-biotinylated RON2 peptide binding; Potency, µM (top dose mostly 58.2 µM), most hits filed as inhibitors; 360,000 tested, 0.2% active; note: nearly all actives have a fitted effect of over 45% in size
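AMA1 (3D7) with his tag at 25 nM final met compounds first, then biotinylated RON2 peptide at 25 nM; detection used donor plus acceptor beads, 10 µg/mL apiece, read by AlphaScreen after 30 min at room temperature.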
Hits are given with their value; - = inactive; ? = inconclusive; . = not tested or not shown; [ ] = remark or other dose. Only some compounds are listed: those with a hit (about 9.4% of all), similar ones and a draw of the others. Unless noted, calls come from the whole dose curve; as a rule, active = well fitted curve in the direction sought with a large enough effect; inconclusive = small, poorly fitted or top-dose-only effect, or another doubt; inactive = no such curve, though single readings can be large; an effect the other way counts as inactive or inconclusive.

SMILES	SARS PLpro yeast	Pf growth 48h	Pf growth 96h	AMA1-RON2 inh
CCOC(=O)C1CCN(C(=O)CNC(=O)c2nn(-c3ccc(OC)c(Cl)c3)c(=O)c3ccccc23)CC1	-	?	?	-
Cc1cccc(N(CC(=O)NCCSCc2ccco2)S(=O)(=O)c2ccccc2)c1	-	?	?	-
O=C(N/N=C/c1ccc(O)c(O)c1)c1cccc(S(=O)(=O)N2CCCCC2)c1	-	-	-	-
CCCn1c(CNC(=O)c2ccccc2)nc2ccccc21	-	-	2.94µM	-
COc1ccc(N=C2S/C(=C\c3ccc(Cl)c([N+](=O)[O-])c3)C(=O)N2CCN(C)C)cc1	-	-	-	14.1µM
COc1ccc(OC)c(NS(=O)(=O)c2ccc(NC(=O)c3ccc(NS(C)(=O)=O)cc3)cc2)c1	-	-	-	-
CCN(CC)c1ccc2c(-c3ccc(S(=O)(=O)O)cc3S(=O)(=O)[O-])c3ccc(=[N+](CC)CC)cc-3oc2c1	-	-	-	14µM
COc1ccc(-c2nn(-c3ccccc3)cc2C(=O)N2CCN(S(=O)(=O)c3ccccc3C#N)CC2)cc1	-	?	9.28µM	-
COc1ccccc1-c1cc(C(F)(F)F)nc(N2CCN(c3ccccc3)CC2)n1	-	-	?	-
COCCn1c(-c2ccco2)nc2nc3ccccc3nc21	-	-	-	-
O=C(N/N=C/c1ccccc1O)c1ccncc1	.	9.28µM	11.7µM	-
Nc1cccc(Oc2cnccn2)c1	-	.	-	-
O=C(CCl)N(Cc1cc(=O)[nH]c2ccccc12)c1ccccc1	-	10µM	10µM	-
Cc1ccccc1C(=O)N1CCc2c([nH]c3ccccc23)C1C(F)(F)F (configuration not stated)	-	11.7µM	?	-
Cc1cc(C)c(S(=O)(=O)c2ccccc2C(=O)O)c(C)c1	-	-	-	-
CN(C(=O)C1CCOC1)c1nnc(-c2ccccn2)s1 (configuration not stated)	-	-	13.1µM	-
O=C(CN1CCCCCC1)Nc1cccc2c1OCO2	-	-	1µM	-
Cc1ccc(NC(=O)C2c3ccccc3-c3ccccc32)cc1	.	.	.	-
CCOC(=O)c1cc(-c2ccccc2)sc1NC(=O)C(C)Sc1nnc(C)s1 (configuration not stated)	-	13.1µM	?	-
Cc1cc(C)n2nc(C(=O)OCC(=O)NCc3ccc(Cl)cc3)nc2n1	-	-	-	-
CN(C)C(=O)CCC(=O)N1CCCC(C(=O)c2ccc(C(F)(F)F)cc2)C1 (configuration not stated)	?	-	-	-
O=C(c1cccs1)c1coc2ccc(O)c(CN(CCO)CCO)c12	-	.	2.08µM	-
O=C(NCCO)/C(=C/c1ccc(Br)cc1)NC(=O)c1cccs1	-	-	-	-
COC(=O)C1=C(c2ccc(F)cc2OCc2ccccc2)C[C@@H]2CC[C@H]1N2C(=O)NCCOc1ccccc1Cl	-	2.62µM	?	-
COC(=O)C1=C(c2ccccc2OCc2ccccc2)C[C@@H]2CC[C@H]1N2C(=O)NCc1ccc(N(C)C)cc1	-	6.6µM	?	?
SMILES	SARS PLpro yeast	Pf growth 48h	Pf growth 96h	AMA1-RON2 inh
CC(C)C(=O)NC(=O)COC(=O)/C=C/c1cccs1	-	-	-	-
COc1ccc(/C=N/NC(=O)c2cc(-c3cccn3C)n[nH]2)cc1OC	-	13µM	1.9µM	-
CCc1cc(-c2nnn(CCC3COCCO3)c2CC)ccc1-c1cn(CCc2c[nH]c3ccccc23)nn1 (configuration not stated)	.	.	.	-
Cc1ccccc1N(Cc1cc(=O)[nH]c2ccccc12)C(=O)C(C)C	-	15µM	?	-
Cc1ccccc1C([O-])=Nc1ccc[n+](-c2nc3ccccc3nc2NS(=O)(=O)c2ccccc2)c1	-	?	11.7µM	-
N#C/C(=C\c1ccc2c(c1)OCO2)C(=O)NCc1ccco1	-	-	-	-
O=C(Nc1cc(C(F)(F)F)ccc1N1CCOCC1)c1ccc(Cl)nc1	?	9.28µM	.	-
CCCn1c(=O)[nH]c(=O)c2c1nc(-c1ccccc1OC(F)F)n2CCOC	-	-	.	-
COCC1CCN(C(=O)c2ccc3oc(CCCc4ccccc4)nc3c2)C1 (configuration not stated)	-	-	3.7µM	-
COc1ccc2c(c1)OC[C@H]1[C@H]2N2C(=O)CN(Cc3ccco3)C(=O)[C@@]2(C)[C@H]1c1ccccc1	-	?	9.3µM	-
CC1CCN(c2nc3ccc(C(=O)O)cc3s2)CC1	-	1.17µM	-	-
CCOC(=O)CSC1=Nc2ccccc2C2=NC(CC(=O)NCc3ccccc3)C(=O)N12 (configuration not stated)	-	?	-	-
COc1ccc(C(=O)NC(=S)Nc2ccc3oc(=O)ccc3c2)cc1OC	-	-	-	-
O=C(c1cc([N+](=O)[O-])cc([N+](=O)[O-])c1)N(c1ccccn1)c1ccccn1	-	-	-	-
O=[N+]([O-])c1ccc2nc(CCCO)[nH]c2c1	-	-	?	-
CSCCC(NS(=O)(=O)c1cc(C(=O)O)ccc1Cl)C(=O)O (configuration not stated)	-	-	-	-
CCOC(=O)N1CCN(Cc2nc(C3CC3)no2)CC1	-	-	-	-
COc1cccc(/C=C/C(=O)OCC(=O)Nc2cc(S(=O)(=O)N3CCOCC3)ccc2C)c1	-	-	-	-
Cc1ccccc1CNC(=O)c1ccc(CSCc2ccccc2)cc1	-	?	6.6µM	-
Oc1c(C(Nc2ccccn2)c2ccccn2)ccc2cccnc12 (configuration not stated)	?	2.9µM	.	-
CCOc1ccc(N2C(=O)CC(=O)NC2=O)cc1	-	-	10µM	-
COc1cccc(CN2c3ccc(Br)cc3C(=O)CS2(=O)=O)c1	-	9.3µM	?	-
O=S(=O)(NC1c2cccc3cccc(c23)C1N1CCNCC1)c1ccccc1 (configuration not stated)	-	?	-	-
